TDP1 cell noCPT = qHTS for Inhibitors of human tyrosyl-DNA phosphodiesterase 1 (TDP1): qHTS in cells in absence of CPT; hit rate 15% among 420,000; Potency, µM (titrated, usually from 46.2 µM), for the others: at the top dose activity change, negative = growth inhibition, actives largely listed as inhibitors; DT40 Tdp1-/- hTDP1 cells, no CPT, ATP luminescence, 48 h; also: nearly all actives have a fitted effect of over 55% in size
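Growth of hTDP1-complemented DT40 Tdp1-knockout cells is measured by ATP luminescence after at least 48 hr compound exposure at 37 °C, with DMSO substituting for the 20 nM CPT used in the parallel screen.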
TDP1 block = TDP1 (human) enzyme inhibition; AID 485290; recombinant TDP1, AlphaScreen DNA substrate cleavage; Potency, µM (series often up to 130 µM), without a hit: at the highest dose activity change, negative = inhibition, usual class: inhibitors; hit rate 0.28% among 350,000; Q9NUW8; also: nearly all actives have a fitted effect of over 40% in size
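AlphaScreen read-out: signal falls as enzyme removes the 3' tyrosine-FITC from a 5'-biotinylated DNA oligo (15 nM, 5 min, RT). Enzyme was E. coli-made recombinant Tdp1 at 1 nM, exposed to compound for 15 min beforehand; beads 10 ug/ml, 10 min.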
DT40 TDP1 CPT = DT40-hTDP1 cell growth loss with CPT | chicken DT40 Tdp1-/-;hTDP1 cells + 20 nM CPT, ATP luminescence, 48 h | Potency, µM (doses to about 46.2 µM), for inactives: at the top dose activity change, negative = growth inhibition, most hits filed as inhibitors | hit rate 12% among 420,000 | AID 686979; also: nearly all actives have a fitted effect of over 55% in size
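Cell growth measured by CellTiter-Glo luminescence after a minimum 48 h, 37 C compound exposure with 20 nM CPT in Tdp1-knockout DT40 cells stably expressing hTDP1, seeded 400/well; qHTS titration format.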
RORg inh = ROR gamma (mouse) transcription inhibition; hit rate 5.4% among 310,000; Drosophila S2 Gal4-RORgamma UAS-luciferase reporter, 20 h; Potency, µM (highest dose often 53.6 µM), for inactives: at the top dose activity change, negative = inhibition, actives largely listed as inhibitors; P51450; AID 2551; also: nearly all actives have a fitted effect of over 60% in size
Target sequence (P51450 whole entry, looked up, the tested form may be a part): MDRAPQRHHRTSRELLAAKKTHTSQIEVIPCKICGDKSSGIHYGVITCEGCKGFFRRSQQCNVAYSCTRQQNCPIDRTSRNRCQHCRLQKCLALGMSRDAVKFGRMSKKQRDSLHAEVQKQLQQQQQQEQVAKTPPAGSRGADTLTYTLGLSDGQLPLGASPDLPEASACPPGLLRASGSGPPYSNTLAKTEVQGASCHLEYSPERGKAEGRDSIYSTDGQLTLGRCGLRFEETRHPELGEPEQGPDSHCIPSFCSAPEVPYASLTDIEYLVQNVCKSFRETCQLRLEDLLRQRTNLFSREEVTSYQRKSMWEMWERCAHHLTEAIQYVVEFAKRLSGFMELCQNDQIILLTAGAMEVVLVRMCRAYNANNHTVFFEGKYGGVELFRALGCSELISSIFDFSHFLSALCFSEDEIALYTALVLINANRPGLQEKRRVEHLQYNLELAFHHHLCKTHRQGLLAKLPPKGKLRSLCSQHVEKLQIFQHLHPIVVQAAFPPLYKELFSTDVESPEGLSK
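Stable Schneider cell line, Gal4 DNA-binding domain fused to ROR gamma, UAS-luciferase. Cmpd 1 hr RT → CuSO4 700 uM final → 20 hr RT → luciferase reagent 10 min → luminescence.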
Gal4-VP16 FLuc = inhibits Gal4-VP16 luciferase reporter, ROR gamma counter-screen. Drosophila S2 Gal4-VP16 UAS-luciferase, luminescence, 20 h. Potency, µM (titrated, usually from 53.6 µM), without a hit: top-dose activity, negative = inhibition, usual class: inhibitors. hit rate 3.5% among 310,000;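 also: Gal4-VP16 expression switched on by copper sulfate through the metallothionein promoter; nearly all actives have a fitted effect of over 50% in size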
Numbers without * were called inactive. Shown are actives, neighbours in structure and some others; about 19% of the full set was active somewhere. Calls follow the shape of the dose curve; as a rule, active = well fitted curve in the direction sought with a large enough effect; inconclusive = small, poorly fitted or top-dose-only effect, or another doubt; inactive = no such curve, though single readings can be large; an effect the other way counts as inactive or inconclusive. % is scaled to controls: 0 for no effect and ±100 for the full control effect; potency is read from the fitted curve at half-maximal effect.

COC(=O)C1=CN(Cc2ccc(OC)c(OC)c2)C=C(C(=O)OC)C1c1cccc(F)c1 was read as TDP1 cell noCPT 18.4µM*, DT40 TDP1 CPT 16.4µM*, RORg inh inconclusive and Gal4-VP16 FLuc 0.1%.
`N#C/C(C(=O)NCc1ccccc1)=C1/N=C(NC(=O)c2cccs2)c2ccccc21` gave TDP1 cell noCPT 10.3µM*, TDP1 block 2.8%, DT40 TDP1 CPT 16.4µM*, RORg inh 19.0% and Gal4-VP16 FLuc -8.3%.
Screening Cc1ccc(CCNC(=O)c2ccc(NC(=O)N3CC(C)Sc4ccccc43)cc2)cc1 (stereo not given) returned TDP1 cell noCPT inconclusive, TDP1 block -2.5% and DT40 TDP1 CPT inconclusive.
For S=C(NCCc1ccccc1)N1CCC2CC1c1cc(-c3ccc4c(c3)OCO4)ccc12 (stereo not given) the results were TDP1 cell noCPT 9.2µM* and DT40 TDP1 CPT 8.2µM*.
O=C(Nc1ccccc1Cl)c1ccc(Cl)cc1Cl was read as TDP1 cell noCPT -23.9%, TDP1 block 6.3%, DT40 TDP1 CPT -22.5%, RORg inh 27.8% and Gal4-VP16 FLuc 8.9%.
Screening CC(=O)Nc1ccc(CN(C)c2c(C)nc3ccc(C(=O)NCCCN4CCCC4=O)cn23)cc1 returned TDP1 cell noCPT -3.0% and DT40 TDP1 CPT -14.9%.
For N#Cc1cc2c([nH]c1=S)CCCCCC2 the results were TDP1 cell noCPT -12.1%, TDP1 block 1.0%, DT40 TDP1 CPT -22.0%, RORg inh 7.08µM* and Gal4-VP16 FLuc 15.8µM*.
Cc1nc2ccccc2c(=O)n1NC(=O)CCC(=O)O was read as TDP1 cell noCPT 7.6%, TDP1 block 2.6%, DT40 TDP1 CPT -3.3%, RORg inh -2.3% and Gal4-VP16 FLuc -4.9%.
`C=C1CC[C@H](O)CC1=C/C=C1\CCC[C@]2(C)[C@@H]([C@H](C)CC[C@@H](O)C(C)(C)O)CC[C@@H]12` gave TDP1 cell noCPT 23.7µM* and DT40 TDP1 CPT inconclusive.
`CCCN(CCC)c1nc(C#N)nc(N(CCC)CCC)n1` gave TDP1 cell noCPT inconclusive, TDP1 block -10.4%, DT40 TDP1 CPT inconclusive, RORg inh -11.1% and Gal4-VP16 FLuc 2.9%.
COC(=O)CC1(C(=O)OC)Oc2ccc(Br)cc2C(=O)N1c1cccc(Cl)c1Cl (stereo not given) was read as TDP1 cell noCPT 6.51µM*, TDP1 block -3.8%, DT40 TDP1 CPT 3.66µM*, RORg inh 16.0% and Gal4-VP16 FLuc 2.8%.
Screening CC1Cc2ccccc2N1C(=O)CSc1nc(-c2ccco2)cc(C(F)(F)F)n1 (stereo not given) returned TDP1 cell noCPT inconclusive, TDP1 block 2.1%, DT40 TDP1 CPT -5.0%, RORg inh -16.5% and Gal4-VP16 FLuc 6.3%.
`COc1ccc(C(=O)Nc2ccccc2C(=O)N2CCOCC2)cc1OC` gave TDP1 cell noCPT -1.2%, DT40 TDP1 CPT 3.8%, RORg inh -3.9% and Gal4-VP16 FLuc 2.6%.
O=C(CCSc1nc(-c2ccco2)cc(C(F)(F)F)n1)N1CCCc2ccccc21 was read as TDP1 cell noCPT 16.4µM*, TDP1 block 5.5%, DT40 TDP1 CPT inconclusive, RORg inh -16.6% and Gal4-VP16 FLuc -3.3%.
`CCOc1cc(C2C(C#N)=C(N)OC(C)=C2C(C)=O)cc(Br)c1O` (stereo not given) gave TDP1 cell noCPT -14.6%, TDP1 block 2.3%, DT40 TDP1 CPT -8.6%, RORg inh -13.6% and Gal4-VP16 FLuc 10.2%.
`CCN(CC)c1ccc(/C=N/NC(=O)c2ccoc2C)c(O)c1` gave TDP1 cell noCPT 3.26µM*, TDP1 block 11.9%, DT40 TDP1 CPT 13µM*, RORg inh 0.501µM* and Gal4-VP16 FLuc 3.55µM*.
COC(=O)c1ccc(Oc2nc(SC)nc(N(C)C)n2)cc1 was read as TDP1 cell noCPT -22.2%, TDP1 block 7.0%, DT40 TDP1 CPT 0.0%, RORg inh -9.2% and Gal4-VP16 FLuc -4.7%.
`CCOC(=O)C1(Cc2ccccc2C)CCCN(S(=O)(=O)CC)C1` (stereo not given) gave TDP1 cell noCPT 23.1µM*, DT40 TDP1 CPT inconclusive, RORg inh 1.7% and Gal4-VP16 FLuc -12.0%.
